Assay results as given in PubChem BioAssay (NCATS).
“And” between values parts separate entries of the source, which are not always exact repeats. Identical values can stand only once. Records with an inconclusive call do not appear. Values without a mark were called inactive. The call rests on the fitted dose curve; in most records, active means well fitted inhibition curve with a large enough effect; inconclusive means small, poorly fitted or top-dose-only effect; inactive means flat fitted curve, though single readings scatter. Where a SMILES comes first, the peptide text is derived from it. Bridges are numbered along the chain shown (N, C = ends). [ ]: non-standard residue; d: D form. The star is where a group is joined. X2 = CC[C@H](C)CCCCC(=O)*; Dab = NCC[C@H](N)C(=O)O

System: KB-3-1
Experiment: Cytotoxic Profiling of Annotated Libraries Using Quantitative High-Throughput Screening (AID 1296008); further: nearly all actives have a fitted effect of over 60% in size
Conditions: Five cell lines viability, CellTiter-Glo ATP luminescence, 48-72 h; max response: hits give low values
In short: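 Cells exposed to compounds for 48 or 72 hr at 37 degrees Celsius. Viability read as ATP-coupled luminescence with CellTiter-Glo after 10 min at room temperature.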
On the % scale 0 is the no-effect control and ±100 the full control effect.

Row | Structure (SMILES) | max response
1 | COCc1c(Cl)ccc2c1CC[C@H]2c1ncc[nH]1 | -11.1%
2 | O=P(O)(O)OC(Cn1cncn1)(Cn1cncn1)c1ccc(F)cc1F | -21.6%
3 | CCCCCCCCCCCCCCCC(=O)OCCC1CCN(CCCN2c3ccccc3Sc3ccc(S(=O)(=O)N(C)C)cc32)CC1 | -4.82%
4 | CCCC(=O)N1CCCN(c2nc(N)c3cc(OC)c(OC)cc3n2)CC1 | -12.4%
5 | CCCCc1cc2c(=O)c(C(=O)OC)c[nH]c2cc1OCc1ccccc1 | -10.6%
6 | O=C1C(c2[nH]c3ccc(S(=O)(=O)O)cc3c2O)=Nc2ccc(S(=O)(=O)O)cc21 | 3.94% and -6.29%
7 | C[C@]12CC[C@@H]3c4ccc(OS(=O)(=O)O)cc4CC[C@H]3[C@@H]1CCC2=O | 3.98%
8 | CS(=O)(=O)Nc1cc2occ(NC=O)c(=O)c2cc1Oc1ccccc1 | 1.81%
9 | CO[C@H]1[C@@H](O)[C@H](N)[C@@H](O[C@H]2O[C@H]([C@H](C)N)CC[C@H]2N)[C@H](O)[C@@H]1N(C)C(=O)CN | -19.3%
10 | Nc1c(CC(=O)O)cccc1C(=O)c1ccccc1 | -7.36% and -8.46%
11 | CC(=O)O[C@H]1CC(C)(C)CC2[C@]13CO[C@@]21CCC2[C@@]4(C)CC[C@H](O[C@@H]5OC[C@H](O[C@@H]6O[C@H](CO)[C@@H](O)[C@H](O)[C@H]6O[C@@H]6OC[C@@H](O)[C@H](O)[C@H]6O)[C@H](O)[C@H]5O[C@@H]5O[C@H](CO)[C@@H](O)[C@H](O)[C@H]5O)[C@@](C)(CO)C4CC[C@@]2(C)[C@]1(C)C[C@H]3O (some centres undefined) | 4.15%
12 | COc1ccc(CNCC(O)COc2ccc3[nH]c(=O)ccc3c2)cc1OC (centres undefined) | 2.61%
13 | CC[C@H](C)CCCCC(=O)N[C@@H](CCN)C(=O)N[C@H](C(=O)N[C@@H](CCN)C(=O)N[C@H]1CCNC(=O)[C@H]([C@@H](C)O)NC(=O)[C@H](CCN)NC(=O)[C@H](CCN)NC(=O)[C@H](CC(C)C)NC(=O)[C@@H](CC(C)C)NC(=O)[C@H](CCN)NC1=O)[C@@H](C)O (X2-[Dab]T[Dab][Dab][Dab][dL]L[Dab][Dab]T; lactam 4-C) | -11.4%
14 | C=C[C@]1(C)C[C@@H](OC(=O)CO)[C@]2(C)[C@H](C)CC[C@]3(CCC(=O)[C@H]32)[C@@H](C)[C@@H]1O | -28.5%
